# Source: PubChem BioAssay AID1851 (National Center for Advancing Translational Sciences (NCATS), 2009)
# The campaign covered roughly 16,000 compounds. About 2,600 (16%) were called active. Roughly 20% stayed inconclusive and do not appear here. Not all results are given here. A number with no mark means an inactive call. The call rests on the fitted dose curve; in most records, active means well fitted curve in the direction sought with a large enough effect; inconclusive means small, poorly fitted or top-dose-only effect, or effect the other way; inactive means no such curve, though single readings can be large or run the other way.
# Biological target: Cytochrome P450 2D6 (Homo sapiens) (UniProt P10635)
# Assay: Cytochrome panel assay with activity outcomes
# Conditions: recombinant CYP, pro-luciferin dealkylation, luminescence, p450-cyp2d6; series mostly up to 57.1 µM
# On the % scale 0 is the no-effect control and ±100 the full control effect.
# Chain of Cytochrome P450 2D6 (Homo sapiens) (P10635 whole entry, looked up): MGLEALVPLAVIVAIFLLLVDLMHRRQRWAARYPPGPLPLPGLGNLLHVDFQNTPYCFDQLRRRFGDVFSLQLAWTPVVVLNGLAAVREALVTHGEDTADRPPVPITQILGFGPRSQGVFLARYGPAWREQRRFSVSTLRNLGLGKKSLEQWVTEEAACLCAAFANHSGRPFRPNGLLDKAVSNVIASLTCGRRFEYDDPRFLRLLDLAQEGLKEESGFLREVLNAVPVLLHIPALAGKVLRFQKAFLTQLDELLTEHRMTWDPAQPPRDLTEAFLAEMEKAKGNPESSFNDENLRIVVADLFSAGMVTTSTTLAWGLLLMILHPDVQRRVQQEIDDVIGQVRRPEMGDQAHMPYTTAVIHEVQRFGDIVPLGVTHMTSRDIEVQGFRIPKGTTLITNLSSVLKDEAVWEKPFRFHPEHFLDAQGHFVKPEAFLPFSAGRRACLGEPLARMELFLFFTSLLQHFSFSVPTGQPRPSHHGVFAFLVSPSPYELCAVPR
Structure (SMILES),"activity, negative = inhibition",AC50
O=C(O)C1CCN(c2ncnc3ccc(-c4ccccc4C(F)(F)F)cc23)CC1,–,inactive
Nc1ccccc1C(=O)/C=C\c1ccc2c(c1)OCO2,–,3.16 µM (active)
COc1ccc2[nH]c3c(NCCCN4CCCC4=O)ncnc3c2c1,–,inactive
CC1(C)OCC([C@H](O)C2=CCCCC2=O)CO1,9.36% [at 11.4 µM],–
O=C(N/N=C/c1ccc(Cl)cc1)Nc1ccccc1,–,inactive
Cc1ccc(-n2c(SCC(=O)N3CCOCC3)nnc2-c2cccnc2)cc1,–,inactive
CNc1ccnc(-c2ccccc2C)n1,–,inactive
CC(=O)OC[C@@H]1O[C@@H](O/N=C2/C[C@@H](O)[C@@H](O)[C@@H]3[C@@H]4C(=O)N(C(C)(C)C)C(=O)[C@H]4CC[C@@H]23)[C@H](OC(C)=O)[C@H](OC(C)=O)[C@@H]1OC(C)=O,-13.3% [at 11.4 µM],–
CN[C@]1(C)[C@H]2CC[C@@H](C2)C1(C)C,-10% [at 25.6 µM],–
C=CCSC1=Nc2sccc2C2=NC(=O)CN12,–,inactive
CC1(C)S[C@@H]2[C@H](NC(=O)[C@@H](N)c3ccc(O)cc3)C(=O)N2[C@H]1C(=O)O,–,inactive
CSc1nc2ccc3nc(NC(=O)c4cccs4)sc3c2s1,–,inactive
O=C(O)/C=C1\NC(=O)c2ccccc21,–,inactive
O=C(c1cnccn1)N1CCC[C@@]2(CCN(Cc3cc(C(F)(F)F)cc(C(F)(F)F)c3)C2)C1,–,3.16 µM (active)
CCOC(=O)N1CCN(C(=O)CCn2nc(-c3ccccc3)ccc2=O)CC1,–,inactive
CCOc1[nH]n(-c2ccccc2)c(=O)c1C=Nc1ccc(Cl)cc1,–,inactive
CCCC(=O)N1CCN(c2ccc(NC(=O)c3sc4ccccc4c3Cl)cc2)CC1,–,inactive
c1ccc(CNc2ccnc(-c3ccc4c(c3)OCO4)n2)cc1,–,1.58 µM (active)
Nc1nc(N)[n+]([O-])c(N)c1NCO,-8.44% [at 11.4 µM],–
N#Cc1cccc(-c2ccc3ncnc(NC4CCNCC4)c3c2)c1,–,inactive
COc1cccc(-c2cncnc2NCCN2CCOCC2)c1,–,10 µM (active)
CCOC(=O)CC1C(=O)NCCN1S(=O)(=O)c1ccc(Cl)c(Cl)c1 (centres undefined),–,inactive
COC(=O)C1(C)C=C2C(=C(c3ccccc3)C(=O)C2C)CN1 (centres undefined),–,inactive
CCc1nc2cc(CC(=O)O)ccc2o1,–,inactive

Structure (SMILES),"activity, negative = inhibition",AC50
O=C(c1ccco1)N1CCN(c2cc(=O)n(C3CCCCC3)c(=O)[nH]2)CC1,–,inactive
COc1ccc(-n2c(=O)c(C)nc3cnc(N4CCOCC4)nc32)cc1,–,inactive
Cc1ccccc1C(=O)Nc1ccc(C(=O)NNC(=O)CCCOc2ccc(Cl)cc2Cl)cc1,–,inactive
CCOC(=O)c1c(C)[nH]c2ccc3c(c12)CN1CCc2cc(OC)ccc2[C@@H]1O3,–,inactive
CCOc1ccc(NC(=S)NC(=O)/C=C/c2ccc(OC)c(OC)c2)c([N+](=O)[O-])c1,–,inactive
N=C(N)SCCc1ccc(OCc2ccc([N+](=O)[O-])cc2)cc1,–,inactive
CCN(CC)CCOC(=O)C(c1ccccc1)c1ccccc1,–,5.01 µM (active)
CCC(=O)Nc1cccc(NC(=O)c2cccc([N+](=O)[O-])c2)c1,–,inactive
CN(C)c1ccc(/C=C2/C(=O)Nc3ccccc32)cc1,–,inactive
Cc1ccc(C)c(NC(=O)C2CC(O)CN2C(=O)OC(C)(C)C)c1 (centres undefined),–,inactive
Cc1ccc(S(=O)(=O)CCCS(=O)(=O)c2ccc(C)cc2)cc1,–,inactive
Cn1cc(/C=N/n2cnc3sc4c(c3c2=O)CCCC4)c2ccccc21,–,inactive
COc1ccc(NC(=O)c2ncn[nH]2)cc1,–,inactive
O=C(O)[C@@H](O)[C@@H](O)[C@@H](O[C@H]1O[C@@H](CO)[C@@H](O)[C@@H](O)[C@@H]1O)[C@@H](O)CO,–,inactive
S=C(Nc1ccc2c(c1)Cc1ccccc1-2)Nc1ccc2c(c1)Cc1ccccc1-2,1.03% [at 11.4 µM],–
O=S(=O)(c1ccccc1)N1CCC2(CCCN(Cc3nccs3)C2)CC1,–,inactive
C[C@]1(OC(=O)/C=C\c2ccccc2)C[C@@H](O)[C@@]2(O)C=CO[C@@H](O[C@H]3O[C@@H](CO)[C@@H](O)[C@@H](O)[C@@H]3O)[C@H]21,-1.82% [at 25.6 µM],–
N#CCCn1c(=O)c(-c2ccc(F)cc2)nc2cnc(Oc3cccc(Cl)c3)nc21,–,inactive
NNS(=O)(=O)c1cc(C(=O)O)cc(C(=O)O)c1,5.99% [at 11.4 µM],–
CCOC(=O)COc1c(OC)cc(Cl)cc1C1Nc2ccccc2C(=O)N1c1cccc(C)c1 (centres undefined),–,inactive
O=C(Nc1nccs1)c1sc2cc(Cl)ccc2c1Cl,–,inactive
CCNc1ncc2nc(-c3cn(C)c4ccccc34)c(=O)n(Cc3cccc(OC)c3)c2n1,–,inactive
Cc1ccc(-c2nc3ccccc3s2)cc1NC(=O)c1cc(-n2cnnc2)ccc1Cl,–,inactive
COc1ccc(OC)c2[nH]c(=O)c(CCNC(=O)c3ccc(S(=O)(=O)N(C)C)cc3)cc12,–,inactive

Structure (SMILES),"activity, negative = inhibition",AC50
CC(C)(C)c1ccc(S(=O)(=O)/C=C\C#N)cc1,–,inactive
CCCCCCCCCn1cc(C(C)=O)c(=O)[nH]c1=O,–,inactive
Cc1c(-n2cc(C(=O)c3cc(Cl)ccc3O)cc(C#N)c2=O)c(=O)n(-c2ccccc2)n1C,–,inactive
Cc1cccc(C)c1-n1c(SCC(=O)NCc2ccco2)nc2ccccc2c1=O,–,28.2 µM (active)
Cn1c(=O)c2c(ncn2CN2CCN(Cn3cnc4c3c(=O)n(C)c(=O)n4C)CC2)n(C)c1=O,-3.86% [at 11.4 µM],–
Fc1cc2nc(-c3ccncc3)[nH]c2cc1F,–,12.6 µM (active)
Cc1cccc(CNc2nc(-c3ccc4c(c3)OCO4)nc3ccccc23)c1,–,20 µM (active)
COc1ccc(O[C@H]2C=C[C@@H](c3ccccc3)O[C@@H]2CO/N=C\[C@@H](C)[C@H](OCc2ccccc2)C(C)C)cc1,8.39% [at 11.4 µM],–
CN(C)CCCN1c2ccccc2Sc2ccc3ccccc3c21,–,1.26 µM (active)
C[C@@]12CC[C@@H]3c4ccc(O)cc4CC[C@H]3[C@H]1CC[C@H]2O,-4.58% [at 25.6 µM],–
O=C(NNS(=O)(=O)c1ccc(Cl)cc1)NC1CCCCC1,–,inactive
CCOC(=O)Nc1ccc2c(c1)N(C(=O)CCN1CCN(C)CC1)c1ccccc1S2,–,inactive
CC(/C=N\NC(=O)Cn1c(C)nc2ccccc21)=C\c1ccccc1,–,inactive
CCOc1ccc(OCC)c(-c2c(=O)n(OCc3ccccc3C(=O)OC)c3ccccc3[n+]2[O-])c1,–,inactive
COc1ccc(NC(=O)C2(c3ccc(NC(=O)c4ccc(C)cc4)cc3)CCCC2)cc1,–,inactive
CCn1c(=O)cc(OCC(=O)Nc2cccnc2)c2ccccc21,–,6.31 µM (active)
COc1ccc(C(=O)N2CCC[C@@]3(CCN(Cc4cc(C(F)(F)F)cc(C(F)(F)F)c4)C3)C2)cc1,–,inactive
CCCCN1C(=O)CCC(C(=O)O)C1c1ccccc1 (centres undefined),–,inactive
Cc1cc(C)nc(SCc2nnc(SCC(N)=O)n2Cc2ccco2)n1,–,inactive
Cc1nc2ccccc2nc1-c1ccc(N=[N+]([O-])c2ccc(-c3nc4ccccc4nc3C)cc2)cc1,-15.4% [at 11.4 µM],–
Cn1c(=O)cnc2cnc(Nc3ccccc3)nc21,–,inactive
Cc1cccc(C(=O)Nc2nnc(-c3ccc(C(C)(C)C)cc3)s2)c1,–,inactive
Cc1ccc(NC(=O)CN2C(=O)N/C(=C/c3ccc(C)o3)C2=O)cc1,–,inactive
CCC(CC)C(=O)Nc1cccc(/C(C)=N\NC(=O)c2ccc(C)s2)c1,–,inactive

Structure (SMILES),"activity, negative = inhibition",AC50
COc1ccc2[nH]cc(CCNc3ncnc4ccc(-c5c(C)noc5C)cc34)c2c1,–,6.31 µM (active)
Cc1ccc(=O)n(-c2ccccc2)c1,–,inactive
COc1cccc(-c2nccc(NCc3ccc(OC)cc3OC)n2)c1,–,12.6 µM (active)
O=C(CSc1ccc(Cl)cc1)Nc1cccc(-c2nc3ncccc3o2)c1,–,8.91 µM (active)
O=C(O)CCC/C=C\C[C@@H]1CO[C@H](C(F)(F)F)O[C@@H]1c1ccccc1O,–,inactive
O=C1C(Cl)=C(Nc2ccc(S(=O)(=O)Nc3ccccn3)cc2)C(=O)c2ccccc21,–,3.16 µM (active)
CCCCCCN(CCCCCC)C(=O)Cc1c(-c2ccc(F)cc2)[nH]c2ccccc12,–,inactive
C=CCc1cc(C=O)cc(OC)c1OCc1ccc(Cl)cc1,–,inactive
COCCn1c(=O)c(-c2cccc(C#N)c2)nc2cnc(N3CCOCC3)nc21,–,inactive
CN(C)c1ccc(/C=N\NC(=O)c2cnc3ccccc3c2)cc1,5.04% [at 11.4 µM],–
CN(Cc1ccco1)c1ncncc1-c1cccc(C#N)c1,–,inactive
CSc1ccc(CNc2ccc(C)c(C)c2)cc1,–,11.2 µM (active)
COc1ccccc1-c1cncnc1NCc1cccc(C)c1,–,20 µM (active)
CN1CCN(c2ncc3nc(-c4cc(F)cc(F)c4)c(=O)n(C)c3n2)CC1,–,inactive
Clc1ccccc1-c1ccc2ncnc(NCCN3CCOCC3)c2c1,–,10 µM (active)
O=c1[nH]c(SCc2cccc([N+](=O)[O-])c2)nc2nc[nH]c12,10.7% [at 11.4 µM],–
CC(C)N(CCNC(=O)C1CCN(S(=O)(=O)N2CCOCC2)CC1)Cc1ccccc1,–,inactive
CC(=O)c1ccc(OC(=O)C2c3ccccc3Oc3ccccc32)cc1,–,inactive
NS(=O)(=O)c1ccc(N=Nc2ncccc2O)cc1,-13% [at 11.4 µM],–
O=[N+]([O-])c1cc(/C=N/O)ccc1SCc1ccccc1,–,inactive
CC(=O)NCCNc1ncnc2ccc(-c3ccc(C(=O)N(C)C)cc3)cc12,–,inactive
Cc1c(NC(=O)C2CCN(S(=O)(=O)c3ccc(Cl)cc3)CC2)c(=O)n(-c2ccccc2)n1C,–,inactive
